TDP1 block: blocks human tyrosyl-DNA phosphodiesterase 1; 0.28% of 350,000 active; Q9NUW8; Potency, µM (titrated, usually from 130 µM), inactives show at the highest dose activity change, negative = inhibition, hits mostly inhibitors; recombinant TDP1, AlphaScreen DNA substrate cleavage; further: potency means the concentration at half of the fitted maximal effect; nearly all actives have a fitted effect of over 40% in size
Target sequence (Q9NUW8 whole entry, looked up): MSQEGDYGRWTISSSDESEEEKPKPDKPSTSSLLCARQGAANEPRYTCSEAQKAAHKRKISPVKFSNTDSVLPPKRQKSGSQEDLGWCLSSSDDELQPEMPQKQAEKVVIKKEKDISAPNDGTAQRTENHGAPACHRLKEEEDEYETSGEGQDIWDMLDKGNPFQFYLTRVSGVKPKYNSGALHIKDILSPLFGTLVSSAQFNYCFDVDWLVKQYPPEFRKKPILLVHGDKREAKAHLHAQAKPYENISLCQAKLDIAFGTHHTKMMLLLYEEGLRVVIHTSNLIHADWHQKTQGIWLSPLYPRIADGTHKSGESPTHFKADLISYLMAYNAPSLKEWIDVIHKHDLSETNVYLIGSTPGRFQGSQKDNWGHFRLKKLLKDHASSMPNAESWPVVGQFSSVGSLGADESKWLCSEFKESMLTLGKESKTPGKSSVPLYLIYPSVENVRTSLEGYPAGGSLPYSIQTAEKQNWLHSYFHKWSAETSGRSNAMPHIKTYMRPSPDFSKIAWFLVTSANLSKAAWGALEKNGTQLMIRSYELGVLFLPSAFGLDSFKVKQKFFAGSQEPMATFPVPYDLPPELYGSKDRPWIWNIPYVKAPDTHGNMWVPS
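Recombinant human Tdp1 (E. coli-expressed, 1 nM final) preincubated with compounds 15 min at room temperature, then 5'-biotin/3'-phosphotyrosine-FITC DNA substrate (15 nM final) added for 5 min. AlphaScreen beads (10 ug/ml final) added 10 min; cleavage lowers signal.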
TDP1 cell CPT: growth inhibition of DT40 Tdp1-/-;hTDP1 cells with camptothecin (screen for TDP1 inhibitors); chicken DT40 Tdp1-/-;hTDP1 cells + 20 nM CPT, ATP luminescence, 48 h; Potency, µM (doses to about 46.2 µM), inactives show at the highest dose activity change, negative = growth inhibition, actives largely listed as inhibitors; 12% of 420,000 active; AID 686979; further: potency means the concentration at half of the fitted maximal effect; nearly all actives have a fitted effect of over 55% in size
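Chicken DT40 Tdp1-/- cells stably complemented with human TDP1 were seeded at 400 cells/well in medium containing 20 nM camptothecin, exposed to pin-transferred compounds, and grown at 37 °C for at least 48 hr. Viability was read as ATP luminescence.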
DT40 TDP1 no CPT: qHTS for Inhibitors of human tyrosyl-DNA phosphodiesterase 1 (TDP1): qHTS in cells in absence of CPT; DT40 Tdp1-/- hTDP1 cells, no CPT, ATP luminescence, 48 h; Potency, µM (highest dose often 46.2 µM), without a hit: at the highest dose activity change, negative = growth inhibition, most hits filed as inhibitors; 15% of 420,000 active; AID 686978, 2013; further: potency means the concentration at half of the fitted maximal effect; nearly all actives have a fitted effect of over 55% in size
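Chicken DT40 Tdp1-/- cells complemented with human TDP1, screened without camptothecin (DMSO vehicle only), 400 cells/well. Compounds pin-transferred, cells incubated at 37 °C for at least 48 hr. Growth read as ATP-dependent luminescence (CellTiter-Glo, 30 min at RT).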
Giardia kill: kills Giardia lamblia; Giardia lamblia trophozoite viability; activity change, % at 7.66 µM, hits read low; AID 540267; 0.15% of 340,000 active; in the data active means activity change below about -80%; inconclusive means between about -30% and that limit;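 further: parasites exposed to compound for two days anaerobically before the ATP read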
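Media and compound were dispensed first, then trophozoites at 100 cells/well; plates sat 48 hrs at 37 deg C without oxygen before ATP luminescence reagent was added and read after 15-30 min at room temperature.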
IL-1B inflam inh: inhibitors of inflammasome signaling (IL-1 beta secretion); THP-1 LPS/ATP IL-1B secretion, AlphaLISA, 16 h; active compounds read low; activity change, % at 57.5 µM; 4.7% of 360,000 active; in the data active means activity change below about -50%; inconclusive means mostly about -30% to -49%
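THP-1 cells pretreated 1 hr with compounds (up to 57.5 uM final), then stimulated with LPS (250 ng/mL final) plus ATP (1.25 mM final); secreted IL-1B measured by AlphaLISA after 16 hr, decreased signal indicating inhibition.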
ELG1 DNA repair: inhibitors of ELG1-dependent DNA repair in HEK293T cells. HEK293T ELG1-luciferase reporter, luminescence, 16 h; DNA damage induced by 5-fluorouridine. Potency, µM (series often up to 46.1 µM), for the others: at the top dose activity change, negative = inhibition, hits mostly inhibitors. 2.3% of 330,000 active. AID 504467; further: potency means the concentration at half of the fitted maximal effect; nearly all actives have a fitted effect of over 55% in size
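Overnight (16 hr) co-exposure of 2,000 cells/well to 5-fluorouridine and compound at 37 °C preceded detection. Luciferase was quantified via ONE-Glo luminescence; loss of signal denotes inhibition.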
* marks the source's active call; other numbers are inactive results; ? = inconclusive; . = no result shown. In the library only some 19% were active in any assay of this set; here they are far more common. Unless noted, the call rests on the fitted dose curve; in most records, active means well fitted curve in the direction sought with a large enough effect; inconclusive means small, poorly fitted or top-dose-only effect, or another doubt; inactive means no such curve, though single readings can be large; an effect the other way counts as inactive or inconclusive. On the % scale 0 is the no-effect control and ±100 the full control effect.

SMILES	TDP1 block	TDP1 cell CPT	DT40 TDP1 no CPT	Giardia kill	IL-1B inflam inh	ELG1 DNA repair
Cc1cc(O)ccc1N/C=C/c1onc(C)c1[N+](=O)[O-]	2.5%	-13.6%	-22.4%	8.5	?	?
CCn1c(/C=C2\C(=O)N(C(C)C)c3ccccc32)nc2ccccc2c1=O	11.2%	?	?	10.5	5.8	-2.7%
COc1c(O)cccc1/C=N/NC(=O)Cn1ccnc1C	5.6%	?	23.1µM*	?	61.6	23.1µM*
O=C(O)CCCNS(=O)(=O)/C=C/c1ccccc1	1.2%	-1.6%	-20.3%	1.8	-1.2	10.8%
CCCCOc1ccc(C2CC(=O)NC2=O)cc1 (stereo unspecified)	7.0%	1.6%	-10.6%	6.8	2.5	28.4%
NC(=S)N/N=C/c1ccccc1	0.0%	-2.3%	-22.8%	-10.8	15.2	17.4%
CSc1cccc(NC(=O)CN(C)S(=O)(=O)c2ccc3c(c2)CCCN3C(C)=O)c1	2.2%	?	25.9µM*	.	.	.
CC(C(=O)O/N=C(\N)c1cccnc1)c1ccc([N+](=O)[O-])cc1 (stereo unspecified)	6.9%	5.4%	-24.5%	8.8	-11.8	-13.0%
COc1ccc(/C=N/n2c(SC)nnc2-c2ccccc2)c(OC)c1OC	-1.0%	3.26µM*	2.06µM*	-11.6	-8.7	8.2µM*
CCOc1ccc(NS(=O)(=O)c2ccc(NC(=S)NC(=O)CC(C)C)cc2)cc1	-1.1%	?	?	4.7	0.0	?
Cc1ccc(S(=O)(=O)N(C)C)cc1NC(=O)CSc1ccc2c(c1)OCCO2	.	2.9%	7.7%	12.8	11.3	-18.4%
Cc1cc(Cl)c(S(=O)(=O)NC2CCCC2)cc1OCC(=O)NC1CCCCC1	-10.5%	25.9µM*	23.1µM*	0.9	-22.6	9.2µM*
C/C(=N\OCC(=O)N/N=C/c1ccc(C)cc1O)c1cccs1	7.8%	4.61µM*	4.11µM*	-9.6	103.9	-17.4%
C#CCOCCOCCOCCNc1nc(N2CCOCC2)nc(N2CCN(C(=O)CCCCCCCCCCNC(=O)[C@@H](CCC(=O)O)n3cc(CCCCCN)nn3)CC2)n1	2.5%	2.5%	13.0%	18.5	12.9	15.5%
Cc1cc(-c2ccccc2)n(-c2ccc(C(=O)N3CCN(c4ncccn4)CC3)cc2)n1	5.6%	?	?	22.8	0.0	6.51µM*
N#Cc1ccc(Oc2cccc3cccnc23)c([N+](=O)[O-])c1	.	4.2%	?	-2.4	-8.0	-1.4%
COc1ccc(CCNC(=O)COc2ccc(C)nc2[N+](=O)[O-])cc1OC	6.0%	-4.8%	-26.9%	-3.6	16.2	-5.1%
CCOC(=O)c1ccc(NC(=O)CSc2nnc(CNC(=O)c3ccc(OC)cc3)n2CC)cc1	8.1%	2.3%	-25.7%	.	.	.
CCC(=O)OCCNc1cc(Sc2nccn2C)c2nonc2c1[N+](=O)[O-]	1.4%	1.03µM*	2.31µM*	5.9	-67.5*	-27.0%
CCC(C)NS(=O)(=O)c1cccs1 (stereo unspecified)	2.3%	-4.4%	18.2%	1.5	-2.2	9.9%
Cc1ccnc2c(N3C(=O)C4C5c6ccccc6C(c6ccccc65)C4C3=O)cccc12 (stereo unspecified)	1.0%	20.6µM*	16.4µM*	2.8	?	?
